Gli-Sufu antag = antagonists of Gli-Sufu signaling; Sufu-KO-LIGHT fibroblasts, Gli luciferase reporter luminescence; hit rate 0.74% among 340,000; inhibition, % at 5 µM; AID 588413;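 active = inhibition above about 55%, limit read from the data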;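 also: 0% = DMSO-treated cells and 100% = wells with medium but no cells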
NCOA2 inhibitor = inhibits human steroid receptor coactivator 2. AID 651957. hit rate 0.17% among 370,000. HEK293 GAL4-SRC2 luciferase reporter, luminescence. inhibition, % at 9 µM. Q15596;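 active = inhibition above the mean inhibition of all tested compounds plus 3 SD, set per campaign, cut at about 52% in these data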;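 also: 0% = DMSO treated cells and 100% = cells given Gossypol at 36 µM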
SRC1 inh = human NCOA1 inhibition. HEK293 GAL4-SRC1 luciferase reporter, luminescence. inhibition, % at 3.6 µM. hit rate 0.12% among 360,000. AID 588354;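 active = inhibition above the campaign mean plus 3 SD, with each screening campaign given its own cutoff, cut at about 60% in these data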;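 also: 0% = DMSO treated cells and 100% = gossypol at 36 µM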
NCOA3 inh = human NCOA3 inhibition. Q9Y6Q9. HEK293 GAL4-SRC3 luciferase reporter, luminescence. inhibition, % at 3.6 µM. hit rate 0.17% among 360,000;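 active = inhibition above a per-campaign cutoff, the mean of all compounds plus 3 SD, cut at about 60% in these data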;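 also: 0% = DMSO-treated cells and 100% = gossypol-treated cells at 36 µM; higher means less SRC3-driven luciferase light from the GAL4 reporter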
NR5A2 inv ag = NR5A2 inverse agonism in reporter assay | HEK293T StAR-luciferase reporter, LRH-1 transfected, 24 h | inhibition, % at 3.6 µM | hit rate 0.13% among 360,000;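 active = inhibition above the mean inhibition of all tested compounds plus 3 SD, cut at about 73% in these data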;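 also: 0% = DMSO wells and 100% = reporter-only cells lacking LRH-1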
NR2F2 inh = blocks human COUP-TFII nuclear receptor; HEK293T NGFI-A luciferase reporter, luminescence; inhibition, % at 8.6 µM; hit rate 0.7% among 370,000; AID 686940; P24468;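 active = inhibition above a per-plate cutoff, mean inhibition of test wells between control levels plus 3 SD, cut at about 38% in these data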;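 also: cells cotransfected with COUP-TFII expression vector driving the NGFI-A reporter; 0% = median of COUP-TF2 test wells and 100% = reporter-only cells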
Gli-Sufu confirm = Gli-SUFU antagonism confirmation, single concentration | shares compounds with Gli-Sufu antag | Sufu-KO-LIGHT cells, Gli luciferase reporter, luminescence | inhibition, % at 5 µM | hit rate 40% among 2,500 | AID 602428;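 active = mean inhibition at 5 µM reaching about 45%, limit read from the data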;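 also: plate controls were DMSO-treated cells for no effect and wells lacking cells for full effect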
SufuKO cytotox = cytotoxic in Gli-SUFU antagonist counter-screen; cytotoxicity, % at 5 µM; shares compounds with Gli-Sufu antag; hit rate 32% among 2,500; Sufu-KO-LIGHT cells cytotoxicity, ATP luminescence;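 active = mean cytotoxicity at 5 µM above about 25%, limit read from the data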;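 also: cells exposed to compound overnight for roughly 16 to 18 hours; plate controls were DMSO wells with cells for no effect and medium without cells for full effect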
Wnt3a counter = Wnt3a reporter inhibition counter-screen; Wnt-LIGHT cells, Wnt3a-driven luciferase reporter, luminescence; shares compounds with Gli-Sufu antag; inhibition, % at 6.25 µM; hit rate 20% among 2,500;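 active = mean inhibition above about 25%, limit read from the data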
Starred values were filed as active, the others as inactive. Shown are actives, neighbours in structure and some others; about 1.2% of the full set was active somewhere.

Screening C#CCNc1cccc2c1S(=O)(=O)N[C@H](C)CO2 returned NCOA2 inhibitor -10 and NR2F2 inh -11.
Screening O=C(c1ccccc1SCc1ccccc1)N1CCOCC1 returned Gli-Sufu antag 61*, NCOA2 inhibitor -3, SRC1 inh 2, NCOA3 inh -9, NR5A2 inv ag -17, NR2F2 inh -5, Gli-Sufu confirm 17, SufuKO cytotox -2 and Wnt3a counter 9.
`O=[N+]([O-])c1ccccc1/C=C/C=Nn1c(-c2ccc(F)cc2)n[nH]c1=S` gave NCOA2 inhibitor 7 and NR2F2 inh 13.
Screening COC(=O)[C@]12C[C@H](CC(=O)N3CCCCC3)C(=O)N(Cc3ccc4c(c3)OCO4)C1=C[C@H](C(C)(C)C)O[C@@H]2C returned NCOA2 inhibitor -10 and NR2F2 inh 8.
For Nc1nc2c(C(=O)N3CCCC3)nnn2c2ccccc12 the results were NCOA2 inhibitor -65 and NR2F2 inh -33.
Screening CN(C(=O)CCNC(=O)N1CC(=O)Nc2ccccc21)C1CCCCC1 returned Gli-Sufu antag 57*, NCOA2 inhibitor 10, SRC1 inh -1, NCOA3 inh 11, NR5A2 inv ag 2, NR2F2 inh 15, Gli-Sufu confirm 15, SufuKO cytotox 20 and Wnt3a counter -10.
For O=[N+]([O-])c1ccc(S(=O)(=O)N2CCN(c3ccc(N4CCOCC4)nn3)CC2)cc1 the results were Gli-Sufu antag 55, NCOA2 inhibitor 9, SRC1 inh 3, NCOA3 inh 3, NR5A2 inv ag -8, NR2F2 inh -5, Gli-Sufu confirm 33, SufuKO cytotox 19 and Wnt3a counter -21.
For Cc1cc2c(nc1C)CCCN2S(=O)(=O)c1ccc(F)cc1 the results were NCOA2 inhibitor 0 and NR2F2 inh 2.
`CCN(Cc1ccccc1)C(=O)COC(=O)c1cc(S(=O)(=O)Nc2ccccc2OC)ccc1O` gave Gli-Sufu antag 58*, NCOA2 inhibitor -10, SRC1 inh -10, NCOA3 inh 7, NR5A2 inv ag -4, NR2F2 inh -17, Gli-Sufu confirm 7, SufuKO cytotox -3 and Wnt3a counter -50.
Cc1ccsc1C1C(C#N)=C(N)Oc2n[nH]c(C)c21 (stereo not drawn) was read as Gli-Sufu antag 65*, NCOA2 inhibitor 21, SRC1 inh -26, NCOA3 inh 10, NR5A2 inv ag 0, NR2F2 inh -4, Gli-Sufu confirm 21, SufuKO cytotox 3 and Wnt3a counter 10.
CN(C)c1ccc(N/C(N)=N/c2nc(C(F)(F)F)cc(C(F)(F)F)n2)cc1 was read as Gli-Sufu antag 50, NCOA2 inhibitor 2, SRC1 inh 8, NCOA3 inh 10, NR5A2 inv ag -9, NR2F2 inh -13, Gli-Sufu confirm 22, SufuKO cytotox 12 and Wnt3a counter -21.
O=C(Nc1nc(-c2cccs2)cs1)c1cccc(S(=O)(=O)N2CCCCCC2)c1 was read as Gli-Sufu antag 61*, NCOA2 inhibitor -1, SRC1 inh -7, NCOA3 inh -20, NR5A2 inv ag -11, NR2F2 inh 10, Gli-Sufu confirm 58*, SufuKO cytotox -5 and Wnt3a counter -81.
CCOC(=O)CC[C@H]1CC[C@]2(CCCN(S(=O)(=O)c3ccccc3)C2)O1 was read as NCOA2 inhibitor -3 and NR2F2 inh 4.
`Cc1cccc(NC(=O)OC2CC3CC2[C@H]2CCCCN2C3)c1` (stereo partly drawn) gave NCOA2 inhibitor 0 and NR2F2 inh -10.
COc1cccc(C2=NCCc3cc4c(cc32)OCO4)c1OC was read as Gli-Sufu antag 5, NCOA2 inhibitor 14, SRC1 inh 6, NCOA3 inh 7, NR5A2 inv ag 10 and NR2F2 inh -15.
`O=[N+]([O-])c1ccc2c(c1)CO[C@]21O[C@H](CCO)C[C@H](O)[C@H]1O` gave NCOA2 inhibitor -32 and NR2F2 inh -3.
For CC(C)CC(=O)NC(NCC1CCCO1)C(Cl)(Cl)Cl (stereo not drawn) the results were Gli-Sufu antag 88*, NCOA2 inhibitor 7, SRC1 inh 2, NCOA3 inh -11, NR5A2 inv ag -14, NR2F2 inh 1, Gli-Sufu confirm 8, SufuKO cytotox 9 and Wnt3a counter -10.
Screening O=C(c1ccc(Cl)cc1)N1CCN(c2ccnc3cc(Cl)ccc23)CC1 returned Gli-Sufu antag 67*, NCOA2 inhibitor 0, SRC1 inh 19, NCOA3 inh 19, NR5A2 inv ag -9, NR2F2 inh 23, Gli-Sufu confirm 69*, SufuKO cytotox 18 and Wnt3a counter 4.
Screening OC(CSc1ccccc1)CN1CCN(c2cccc(Cl)c2)CC1 (stereo not drawn) returned Gli-Sufu antag 50, NCOA2 inhibitor -13, SRC1 inh -13, NCOA3 inh -12, NR5A2 inv ag 16, NR2F2 inh 11, Gli-Sufu confirm 23, SufuKO cytotox 4 and Wnt3a counter -37.
For CCN(CC)C(=O)CC[C@@H]1CC[C@]2(CCCN(Cc3cccs3)C2)O1 the results were NCOA2 inhibitor 2 and NR2F2 inh -10.
Screening Cc1ccc(C)[n+](CC(=O)c2ccc(-c3ccccc3)cc2)c1 returned Gli-Sufu antag 56*, NCOA2 inhibitor -6, SRC1 inh 4, NCOA3 inh 10, NR5A2 inv ag 18, NR2F2 inh 1, Gli-Sufu confirm 36, SufuKO cytotox 16 and Wnt3a counter -21.
CN1CC[C@@H]2CN(S(=O)(=O)c3ccccc3)[C@H](c3ccccc3Br)C[C@@H]21 was read as NCOA2 inhibitor -7 and NR2F2 inh -1.
Screening COc1cccc(-c2ccc(SCC(=O)c3ccccc3)nn2)c1 returned Gli-Sufu antag 55*, NCOA2 inhibitor -4, SRC1 inh -24, NCOA3 inh -10, NR5A2 inv ag -8, NR2F2 inh -9, Gli-Sufu confirm 22, SufuKO cytotox 12 and Wnt3a counter -71.
Screening COc1ccccc1NC(=O)C(=O)N/N=C(\C)CC(=O)Nc1ccccn1 returned NCOA2 inhibitor -30, SRC1 inh -10, NCOA3 inh 5, NR5A2 inv ag -14 and NR2F2 inh 0.

Bioassay records as filed in PubChem BioAssay.
